This note sets out measurements from PubChem BioAssay AID893 (National Center for Advancing Translational Sciences (NCATS), 2007).

Hit rate of the full screen: of about 75,000 compounds, about 5,700 (7.6%) were called active. Entries that show only a call come without a potency. Another 7% or so got no clear call; they are omitted. The sample holds actives, similar compounds and a random draw of the others, so the mix is not that of the screen. Unmarked numbers belong to inactive results. Calls follow the shape of the dose curve; as a rule, active = well fitted inhibition curve with a large enough effect; inconclusive = small, poorly fitted or top-dose-only effect; inactive = no such curve, though single readings can be large or run the other way.
Potency is read from the fitted curve at half-maximal effect.

The target of this assay is 3-hydroxyacyl-CoA dehydrogenase type-2 (Homo sapiens) (UniProt Q99714). The assay can be described thus: qHTS Assay for Inhibitors of HSD17B4, hydroxysteroid (17-beta) dehydrogenase 4.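 Also: the protocol describes HADH2 (HSD17B10) and not the HSD17B4 of the title; nearly all actives have a fitted effect of over 70% in size.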 The conditions noted are these: recombinant HSD17B10, NADH fluorescence kinetic; series mostly up to 57.1 µM. In a few lines: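 Enzyme plus compound, 15 min room temperature; substrate mix added (NAD+ 1 mM, beta-hydroxybutyryl-CoA 90 uM final); plates read kinetically for NADH fluorescence. HADH2 was His-tagged, E. coli-derived, 20 nM.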
For orientation: qHTS replaces the single test concentration by a dilution series.
In the case of `C[C@@H](Nc1nc(-c2ccccc2)nc2c1oc1ccccc12)C(=O)O`, the Potency entry is “inactive”.

`O=C(c1cc(-c2cccs2)on1)N1CCCCC1`: the Potency result is “inactive”. On the same count and under the same terms, to `Nc1nc2c(nc(Cl)n2C2OC(CO)C(O)C2O)c(=O)[nH]1` (stereo unspecified) belongs “inactive”; to `CSc1ccc(Cl)c(C(=O)OCC(=O)N2CC(C)OC(C)C2)c1` (stereo unspecified), “inactive”. Still for that read-out and setting: with `C=CCn1c(N)c(S(=O)(=O)c2cccs2)c2nc3ccccc3nc21` the figure was 25.1 µM (active). Still for that read-out and setting: to `Cn1c(=O)c(CCc2ccccc2)nc2cnc(Nc3ccccc3)nc21` belongs “inactive”; to `COC(=O)c1ccccc1NC(=O)c1ccccc1NS(C)(=O)=O`, “inactive”; to `COc1ccccc1N1CCN(C(=O)CSc2nnc(-c3ccoc3C)o2)CC1`, “inactive”. As for `CCOC(=O)CCc1c(C)c2ccc(OCc3nn[nH]n3)c(C)c2oc1=O`, the Potency was 31.6 µM (active). On the same count and under the same terms, to `CCCCCNC(=O)Cc1ccc(OC)cc1` belongs “inactive”; to `Cc1ccc(NC(=O)CCN2CCc3ccccc3C2)cc1`, “inactive”; to `CC(=O)OC1CCC2(O)CC1(C)CCC1C2CC1(C)C` (stereo unspecified), “inactive”. On the same count and under the same terms, with `COc1cccc(-c2cc(NCCc3c[nH]c4ccc(OC)cc34)ncn2)c1` the entry was “inactive”; with `Cc1ccc(S(=O)(=O)NCC(=O)N(CC(=O)NC2CCCCC2)Cc2ccco2)cc1`, “inactive”. For `COc1ccc(C(=O)N2CCC(C(=O)Nc3cccc(C)c3)CC2)cc1OC`, the Potency entry is “inactive”.

As to `CCCOc1ccc2c3c(c(=O)oc2c1OCCC)CCC3`, the Potency is 12.6 µM (active).

Consider `CN1CC(=O)N=C1N`, for which the Potency result was “inactive”. On the same count and under the same terms, with `CCOC(=O)N1CCC(NC(=O)c2ccc3nc(N4CCOCC4)sc3c2)CC1` the entry was “inactive”; with `CC1(C)OC2CO[C@]3(COS(N)(=O)=O)OC(C)(C)OC3C2O1` (stereo partly specified), “inactive”. Consider `C[C@@H](N)[C@@H](C)Cc1ccccc1`, for which the activity change, negative = inhibition is 4.93% [at 11.4 µM]. For `CC(=O)Nc1nc(C)c(Cc2ccccc2)c(=O)[nH]1`, the Potency result is “inactive”. Same read-out and setting: to `CCn1c(=N)c(C(=O)NCCCOC)cc2c(=O)n3cccc(C)c3nc21` belongs 31.6 µM (active). On the same count and under the same terms, to `COc1cc(-c2nc(S(=O)(=O)c3ccc(Cl)cc3)c(N(C)C)o2)cc(OC)c1OC` belongs “inactive”; to `CCCOc1ccccc1C1CC(=O)Nc2cc3c(cc21)OCO3` (stereo unspecified), “inactive”. The same measure, in the same setting: to `O=C(CN1C2CCC1CC(NC(=O)C1CC1)C2)NCc1ccccc1` (stereo unspecified) belongs “inactive”; to `COc1ccc2nc(NC3=NCN(CC4CCCO4)CN3)nc(C)c2c1` (stereo unspecified), 31.6 µM (active); to `CN1CCN(S(=O)(=O)c2ccc(NC(=O)C3CCCO3)cc2)CC1` (stereo unspecified), “inactive”. Regarding `Cn1c(=O)n(CCc2ccccc2)c(=O)c2c1nc1n2CCCN1c1ccccc1`, the Potency entry is “inactive”.

With `CCOC(=O)n1c(SCC(=O)N(CC)CC)nc2ccccc21`, the Potency entry is “inactive”.

Consider `CCCn1c(SCC(=O)N2CCc3ccccc32)nnc1-c1ccncc1`, for which the Potency entry is “inactive”. On the same count and under the same terms, to `COC(=O)c1ccc(/C=N\n2c(C)nnc2C)cc1` belongs “inactive”; to `Cc1cc(Cl)c(S(=O)(=O)NCC2CCCO2)cc1OCC(N)=O` (stereo unspecified), “inactive”. Regarding `COc1cc(-c2nc(-c3ccncc3)no2)cc(OC)c1OC`, the Potency result is “inactive”. On the same count and under the same terms, with `CCCCC(CC)CN` (stereo unspecified) the entry was “inactive”; with `Cc1cc(C)nc(N2CCN(c3ncnc4c3oc3ccccc34)CC2)n1`, “inactive”; with `CCOC(=O)Cn1c(CN(Cc2ccccc2)Cc2ccccc2)nc2c1c(=O)[nH]c(=O)n2C`, “inactive”. Still for that read-out and setting: to `Cc1c(O)c(Br)c(C)c(O)c1Br` (tested in a mixture with another compound) belongs 0.794 µM (active).

As to `CCC(=O)Nc1ccc(C(=O)Nc2ccc3c(c2)C(=O)N(CC2CCCO2)C3=O)cc1` (stereo unspecified), the Potency was 31.6 µM (active).

Turning to `Nc1nc2[nH]c(=O)c(=O)[nH]c2c(=O)[nH]1`, the Potency entry is “inactive”. Same read-out and setting: with `COc1ccccc1-c1cc(NCc2cccs2)ncn1` the entry was “inactive”; with `COc1cc(-c2nn3c(-c4cccc(C)c4)nnc3s2)cc(OC)c1OC`, “inactive”; with `CC(C)(C)c1cc(C(=O)NCc2cccnc2)ccn1`, “inactive”. The same measure, in the same setting: with `O=C(Oc1cccnc1)c1cc2ccccc2oc1=O` the figure was 25.1 µM (active); with `CC(=O)Oc1cccc(N2C(=O)C3CC=C(Cl)CC3C2=O)c1` (stereo unspecified), “inactive”. The same measure, in the same setting: with `Cc1ccsc1-c1nc(CSCC(=O)NCCN2CCCC2)c(C)o1` the figure was 31.6 µM (active).

`O=C(NCc1ccco1)c1cccn2c(=O)c3cc(Br)ccc3nc12`: the Potency was 25.1 µM (active). The same measure, in the same setting: to `CC1C(O)CC2C(C(=O)O)=CO[C@@H](O[C@H]3OC(CO)C(O)C(O)C3O)C21` (stereo partly specified) belongs “inactive”. On to `C=CCOC(=O)COCCC(C)C`, for which the Potency entry is “inactive”. Same read-out and setting: with `CC(C)(C)NC(=O)NC(=O)COC(=O)Cn1c(C(F)(F)F)nc2ccccc21` the entry was “inactive”; with `Cc1cc(N2CCCCC2)nc2ccc(Cc3ccc4nc(N5CCCCC5)cc(C)c4c3)cc12`, 3.16 µM (active). `Cc1ccc(SCCN2C(=O)NC(C)(C)C2=O)cc1`: the Potency entry was “inactive”.

On to `Cn1c(CCN2CCCCCC2)nc2cc(NC(=O)Nc3ccccc3)ccc21`, for which the Potency was 25.1 µM (active). The same measure, in the same setting: to `COc1c(F)c(F)c(-c2csc(N)n2)c(F)c1F` belongs “inactive”; to `CC1(C)CC(=O)NC=C(c2ccccc2)C1`, “inactive”. Consider `O=c1c(O)c(-c2ccc(O)cc2)oc2ccccc12`, for which the Potency was 25.1 µM (active). Still for that read-out and setting: with `O=C(CN1C(=O)CCS(=O)(=O)c2ccccc21)NCc1ccc(F)cc1` the entry was “inactive”. On the same count and under the same terms, with `O=c1cccc(-c2ccc(Br)cc2)o1` the entry was “inactive”; with `COC(=O)[C@@]1(Cc2ccccc2)[C@H]2c3cc(C(=O)N4CCCC4)n(Cc4ccc(C)o4)c3C[C@H]2CN1C(=O)c1ccccc1`, “inactive”; with `COc1ccc2oc(=O)c(C(=O)O)cc2c1`, “inactive”. As to `Cc1nnc(SCC(=O)NCc2ccccc2)s1`, the Potency result was “inactive”. On the same count and under the same terms, to `Cc1ccc(C(=O)OCC(=O)NCc2ccc3c(c2)OCO3)s1` belongs “inactive”. In the case of `CC(=O)N(Cc1cccs1)C1CCOC(C)(C)C1` (stereo unspecified), the Potency entry is “inactive”. Turning to `O=C(Cn1nnc(-c2ccc(CN3CCOCC3)cc2)n1)NC1CCCCC1`, the Potency result was “inactive”.

For `CCOC(=O)N1CCC(NC(=O)COc2cc(=O)n(C)c3ccccc23)CC1`, the Potency result is “inactive”. On the same count and under the same terms, to `COc1ccc2[nH]c3ccc(OC)cc3c2c1` belongs 25.1 µM (active); to `Cn1c(N)c(C(=O)COC(=O)c2cc(C(F)(F)F)nc3c(C(F)(F)F)cccc23)c(=O)n(C)c1=O`, “inactive”; to `CCCN1[C@H](C(=O)OC)C[C@@]2(O)[C@@H](O)[C@@H](O)[C@@H](O)C[C@@H]12`, “inactive”. For the compound `c1ccc(-c2cc(-c3nnc4sc(-c5ccccn5)nn34)[nH]n2)cc1`, the Potency is 31.6 µM (active). As to `CCOC(=O)N1CCC(NC(=O)c2cnn3ccccc23)CC1`, the Potency was 31.6 µM (active). Still for that read-out and setting: to `COC(=O)N1CCC2(CCCN(Cc3ccccc3OC)C2)CC1` belongs “inactive”; to `O=C(CC1OC(=O)c2ccccc21)NC1CCCCC1` (stereo unspecified), “inactive”; to `Cc1cc(C)cc(N(C(C)C(=O)Nc2c(C)n(C)n(-c3ccccc3)c2=O)S(C)(=O)=O)c1` (stereo unspecified), “inactive”. Take `O=C1c2ccccc2C(=O)N1CCCSc1ccccc1`: the activity change, negative = inhibition is -1.64% [at 11.4 µM].

`CN(CCCNC(=O)CN1C(=O)CC(C)(C)S(=O)(=O)c2ccccc21)C1CCCCC1`: the Potency result is “inactive”. On the same count and under the same terms, with `COc1ccc(Br)cc1S(=O)(=O)N1CCN=C1C` the entry was “inactive”; with `CCn1c(COc2ccccc2)nnc1SCC(=O)Nc1ccc2c(c1)OCCO2`, “inactive”; with `Cc1ccc2cc3cc(C(=O)N4CCCCCC4)oc3nc2c1`, 25.1 µM (active). Take `Cc1noc(NS(=O)(=O)c2ccc(NC(=O)C34CCC(CC3)C4)cc2)c1C`: the Potency entry is “inactive”. Same read-out and setting: to `COc1ccccc1C(=O)NCCn1cc(SCC(=O)NCc2ccco2)c2ccccc21` belongs “inactive”. Same read-out and setting: with `NC(=O)CSC1=Nc2ccccc2C2=NC(CCC(=O)NCc3ccc(F)cc3)C(=O)N12` (stereo unspecified) the figure was 31.6 µM (active); with `CNc1cc(-c2c(C)noc2C)ncn1`, “inactive”; with `COCCn1c(=O)c(CCc2ccccc2)nc2cncnc21`, “inactive”. Regarding `O=C1Nc2ccccc2C12Nc1ccccc1S2` (stereo unspecified), the Potency entry was “inactive”. Same read-out and setting: with `CCCCOc1ccc(NC(=O)CSCC(=O)OCC)cc1` the entry was “inactive”; with `O=C1CCc2cc(S(=O)(=O)N3CCC(C(=O)NCc4ccccc4Cl)CC3)ccc2N1`, “inactive”.

`CCOC(=O)CSc1nnc(-c2ccco2)n1C`: the Potency entry was “inactive”. On the same count and under the same terms, to `CCOC(=O)N1CCN(C(=O)C2CC(c3ccc(F)cc3)=NO2)CC1` (stereo unspecified) belongs “inactive”; to `CCOC(=O)c1nnn(-c2nonc2OC)c1-c1ccccc1`, “inactive”.

`O=C(Nc1nc(-c2ccc3c(c2)OCO3)cs1)c1ccncc1`: the Potency entry is “inactive”.

With `CC(C)CN1CCc2nc(-c3ccccc3)c3c(c2C1)COC(C)C3` (stereo unspecified), the activity change, negative = inhibition was -2.26% [at 11.4 µM]. In the case of `CN1CCc2[nH]nc(-c3n[nH]c4c3CN(C)CC4)c2C1`, the activity change, negative = inhibition is 4.35% [at 11.4 µM]. On to `COc1ccc(OC)c([C@H](O)CNC(=O)CN)c1`, for which the Potency entry was “inactive”. On the same count and under the same terms, to `c1ccc2c(Nc3ccncc3)nc(-c3ccoc3)nc2c1` belongs 20 µM (active). In the case of `CC(=O)Oc1ccc2c(C)c(CC(C)O)c(=O)oc2c1` (stereo unspecified), the Potency is 2 µM (active). On the same count and under the same terms, with `COC(=O)[C@H](C(C)C)n1c(C)c(C(C)=O)c(C(C)=O)c1C` the entry was “inactive”; with `CCOC(=O)c1cnc2sccn2c1=O`, 25.1 µM (active). On to `O=C(O)c1cccc(S(=O)(=O)NCCO)c1`, for which the activity change, negative = inhibition is 10% [at 11.4 µM]. For the compound `COc1ccc(C(=O)NCc2cn3ccccc3n2)cc1`, the Potency is 31.6 µM (active). Still for that read-out and setting: to `CN1CCN(Cc2c(O)ccc3c2oc(=O)c2ccccc23)CC1` belongs “inactive”. Turning to `O=C(O)Cc1ccc(NC(=O)c2cccs2)cc1`, the Potency entry is “inactive”.

Take `C[N+]1(CCN=C=NC2CCCCC2)CCOCC1`: the activity change, negative = inhibition is -0.294% [at 11.4 µM]. `COC(=O)CSc1nc(C2CC2)nc2ccccc12`: the Potency result was “inactive”. For `COc1ccc(OCC(=O)N2CCOCC2)cc1`, the Potency entry was “inactive”.

Consider `CCOc1cccc(=O)c2c(C)n(CC3CCCO3)c(C)c12` (stereo unspecified), for which the Potency result is “inactive”. Same read-out and setting: with `O=C(CN1CCOCC1)N1CCCc2c1c(=O)oc1ccc(OCc3ccccc3)cc21` the figure was 31.6 µM (active); with `Cn1cc(-c2nc3cnc(N4CCNCC4)nc3n(CCc3ccccc3)c2=O)c2ccccc21`, “inactive”.
